According to PubChem BioAssay:

system: Human papillomavirus type 1a E7 protein (residues 1-88); experiment: HPV1a E7 small-molecule binders, primary screen, biochemical, small-molecule microarray, residues 1-88, 635 nm (AID 1129); settings: small-molecule microarray binding, fluorescence 635 nm; higher = more signal

| SMILES | composite z-score |
| --- | --- |
| COCCOC(=O)N1C(=O)[C@@]2(c3cc(C#CC4(O)CCCCCC4)ccc31)[C@H](c1ccc(O)cc1)N1[C@H](c3ccccc3)[C@H](c3ccccc3)OC(=O)[C@H]1[C@@H]2C(=O)Nc1nc2ccccc2s1 | 1.19 |
| Cc1ccc(S[C@]2(C(=O)NC(C)C)CC(=O)N(Cc3ccccc3Cl)[C@@H]2c2ccc(CO)cc2I)cc1 | 0.164 |
| COc1ccc(CCNC(=O)[C@@]2(Sc3ccc(C)cc3)CC(=O)N(C3CCCCC3)[C@@H]2c2ccc(CO)cc2I)cc1 | 1.21 |
| COCCOC(=O)N1C(=O)[C@@]2(c3cc(C#Cc4ccc(OC)cc4)ccc31)[C@H](c1ccccc1OCCO)N1[C@H](c3ccccc3)[C@H](c3ccccc3)OC(=O)[C@H]1[C@@H]2C(=O)N1CCN(c2ncccn2)CC1 | 1.18 |
| NC(=O)[C@@H]1[C@H]2C(=O)O[C@H](c3ccccc3)[C@H](c3ccccc3)N2[C@H](c2ccc(O)cc2)[C@@]12C(=O)Nc1ccc(C#CC3(O)CCCCCC3)cc12 | -0.239 |
| CC(=O)N1Cc2ccccc2C[C@@]2(COC(c3ccc(OCCCO)cc3)=N2)C1=O | 1.18 |
